Compounds with a hit are over-represented: about 7% of the library has one in this group of screens.
ATXN2 expr inh: Primary qHTS for Inhibitors of ATXN expression | HEK-293 ATXN2-luciferase reporter, luminescence, 24 h | Potency, µM (titrated, usually from 57 µM), inactives show at the top dose activity change, negative = inhibition, hits mostly inhibitors | 360,000 compounds, 0.72% hits | AID 1745845, 2022; note: potency is the fitted concentration of half-maximal effect; % is set by controls: 0 for no effect and ±100 for the full control effect; nearly all actives have a fitted effect of over 55% in size
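qHTS (up to 57 uM final) was run with 24 h compound exposure of reporter cells at 37 °C. Each well was multiplexed: SteadyGlo luminescence measured ATXN2-luciferase expression after a fluorogenic Gly-Phe-AFC viability readout (25 uM final).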
ATXN viability: Viability Counterscreen for Primary qHTS for Inhibitors of ATXN expression | AID 651635, 2014 | S2 cells (HEK-293 line with an ATXN2-luciferase reporter) viability, CellTiter-Fluor protease fluorescence, 24 h | Potency, µM (highest dose often 56.7 µM), hits mostly cytotoxic | 400,000 compounds, 0.49% hits; note: potency is the fitted concentration of half-maximal effect; nearly all actives have a fitted effect of over 40% in size
D3 ag: qHTS of D3 Dopamine Receptor Agonist: qHTS; D(3) dopamine receptor (Homo sapiens), P35462; D3R DiscoveRx beta-arrestin cells, luminescence, 90 min; max activation, %; 410,000 compounds, 0.58% hits; in the data active = max activation above about 30%; note: 0% is about no effect
Target sequence (P35462 whole entry, looked up): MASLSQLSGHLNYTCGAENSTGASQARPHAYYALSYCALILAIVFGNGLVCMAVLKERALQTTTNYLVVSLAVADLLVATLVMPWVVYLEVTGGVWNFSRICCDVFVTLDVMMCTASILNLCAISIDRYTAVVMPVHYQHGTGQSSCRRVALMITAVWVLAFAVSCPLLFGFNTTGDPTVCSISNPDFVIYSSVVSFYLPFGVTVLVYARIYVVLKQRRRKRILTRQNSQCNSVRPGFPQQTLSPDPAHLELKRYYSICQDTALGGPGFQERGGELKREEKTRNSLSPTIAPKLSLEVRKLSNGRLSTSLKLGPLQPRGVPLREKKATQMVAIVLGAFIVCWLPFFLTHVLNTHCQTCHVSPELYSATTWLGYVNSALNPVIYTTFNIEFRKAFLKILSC
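Agonist-mode cell screen: cells plated at 1500/well and incubated overnight at 37 °C, then exposed to library compounds for 90 min at 37 °C. Detection reagent was added for 30–60 min at room temperature, and luminescence was read.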
DRD3 antagonist: qHTS of D3 Dopamine Receptor Antagonist: qHTS; D3R cells, DiscoveRx beta-arrestin luminescence, antagonist mode; active compounds read low; AID 652054, 2013; 360,000 compounds, 2.5% hits; max response, negative = inhibition, %; in the data active = max response below about -50%; inconclusive = no clear call, values can overlap the other calls; note: % is set by controls: 0 for no effect and ±100 for the full control effect
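Cells expressing the human receptor were seeded at 1500 cells/well, incubated overnight at 37 degrees C in 5% CO2, then exposed to library compounds with dopamine controls for 90 minutes at 37 degrees C before luminescent detection.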
Integrin act MD: qHTS for Activators of Integrin-Mediated Alleviation for Muscular Dystrophy. 350,000 compounds, 0.064% hits. Potency, µM (highest dose often 38.3 µM), for inactives: at the highest dose activation, hits mostly activators. alpha7betagal myoblasts, beta-gal FDG fluorescence, 48 h;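 note: potency is the fitted concentration of half-maximal effect; 100% = response of the positive control SU9516; nearly all actives have a fitted effect of over 60% in size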
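alpha7betagal+/- myoblasts (passage 13, 250/well) treated 48 h at 37C with compounds at 1:260 dilution of DMSO stock. Lysed, then beta-galactosidase activity read as FDG fluorescence (ex 480/em 540) after 30 min, with pre-read for autofluorescence.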
IL1B secr inh: qHTS for Inhibitors of Inflammasome Signaling: IL-1-beta AlphaLISA Primary Screen; THP-1 LPS/ATP IL-1B secretion, AlphaLISA, 16 h; active compounds read low; activity change, % at 57.5 µM; 360,000 compounds, 4.7% hits; AID 743279, 2014; in the data active = activity change below about -50%; inconclusive = mostly about -30% to -49%; note: % is set by controls: 0 for no effect and ±100 for the full control effect
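THP-1 cells pretreated 1 hr with compounds (up to 57.5 uM final), then stimulated with LPS (250 ng/mL final) plus ATP (1.25 mM final); secreted IL-1B measured by AlphaLISA after 16 hr, decreased signal indicating inhibition.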
* = called active by the depositor; i = inactive; ? = inconclusive; . = no result given; [ ] = remark or other dose. Unless noted, calls come from the whole dose curve; as a rule, active = well fitted curve in the direction sought with a large enough effect; inconclusive = small, poorly fitted or top-dose-only effect, or another doubt; inactive = no such curve, though single readings can be large; an effect the other way counts as inactive or inconclusive.

SMILES	ATXN2 expr inh	ATXN viability	D3 ag	DRD3 antagonist	Integrin act MD	IL1B secr inh
CCN(CC)S(=O)(=O)c1ccc(Cl)c(C(=O)NC2CCN(Cc3ccccc3)CC2)c1	-2%	i	-6	-65*	24%	-9
O=C(NCc1cccc(C(F)(F)F)c1)c1[nH]c(C(F)(F)F)nc1-c1ccccc1	?	?	-10	-63*	.	34
COc1cnc(-c2ccccn2)nc1Oc1ccc(Cl)c2ccccc12	?	i	-7	-94*	-38%	-10
CCN(CC)S(=O)(=O)c1ccc(N/N=C/c2cc(OC)ccc2O)nc1	3.2µM*	i	2	12	-20%	58
Cc1ccc(/C=N/Nc2cc(C)nc(NCc3ccccc3)n2)cc1	-30%	i	-1	-6	-55%	-88*
COc1ccccc1/C=C/CN1CCC(Oc2cc(C(=O)NC3CC3)ccc2OC)CC1	.	?	-7	-77*	-10%	-8
COc1ccc(C(=O)/C=C/C(=O)N(Cc2ccc(F)cc2)C(C(=O)NC2CCCCC2)c2ccncc2)c(O)c1 (centres undefined)	-29%	?	5	3	0%	-64*
CC(Oc1coc(CN2CCN(C(=O)c3ccco3)CC2)cc1=O)c1ccccc1 (centres undefined)	-11%	i	-2	?	0%	8
c1csc(C2=Nn3c(nnc3-c3ccncc3)SC2)c1	27%	i	0	-20	-21%	-75*
O=C(N[C@@H](Cc1ccc(O)cc1)C(=O)O)c1ccc(C(F)(F)F)cc1	10%	i	44*	0	16%	-6
CCN(c1cccc(C)c1)S(=O)(=O)c1cc2c3c(c1)CCN3C(=O)CC2	2%	i	-9	16	-17%	19
CCc1cnc(Nc2nc(C(N)Cc3ccc(Cl)cc3)cs2)nc1 (centres undefined)	?	.	4	11	.	?
COc1ccc([C@H]2CC(=O)C=C(c3cccc(Cl)c3)C2)cc1OC	3%	i	14	-11	-17%	-66*
C=CCn1c(SCC(=O)NC)nc2sc3c(c2c1=O)CCC3	8%	i	2	-18	14%	55
COC(=O)c1sccc1NC(=O)c1cccc(F)c1	7%	i	4	1	30%	14
Cc1ccc(NC(=O)COc2ccc(N3CC(C(N)=O)CC3=O)cc2)c(C)c1 (centres undefined)	-8%	i	-4	-1	-48%	-16
CCOc1c(OC(C)=O)ccc(/C=C/c2ccc3cccc(OC(C)=O)c3n2)c1[N+](=O)[O-]	-1%	?	0	0	0%	-3
COc1cc(C(=O)NC(C)c2cnn(-c3ccccc3C)c2C)cc(OC)c1OC (centres undefined)	.	i	-4	4	-41%	0
N#C/C(=C\c1ccccc1)C(=O)NC1CC1	.	i	-4	3	2%	41
CCOC(=O)N1CCN(c2cc(N(C)CCO)c([N+](=O)[O-])c3nonc23)CC1	3%	i	-2	-9	-22%	11
CC(NC(=O)CN(C)Cc1cccc(F)c1)c1ccccc1 (centres undefined)	17%	i	3	6	2%	-19
COc1ccc(N2CCN(C(=O)COC(=O)CCOc3ccccc3C)CC2)cc1	1%	i	0	2	-7%	-12
CC(C)(C)c1cc(C(=O)Nc2ccc(F)cc2)n(Cc2ccc(F)cc2)n1	.	?	19	109	-66%	?
CCOC(=O)C1(c2ccccc2)SC(C(=O)OCC)(c2ccccc2)S1 (centres undefined)	.	?	1	-3	-10%	-66*
O=C(NCCN1CCC(n2c(=O)[nH]c3ccccc32)CC1)c1ccc(C(F)(F)F)cc1C(F)(F)F	-35%	?	-15	-92*	.	-28

High-throughput results deposited in PubChem by National Center for Advancing Translational Sciences (NCATS).
